PubChem BioAssay (Tox21)
Values joined by “and” are separate entries in the source; they are usually repeats but may differ in a detail not shown here. Equal entries are not always repeated. Inconclusive results are not listed. Entries that show only a call come without a potency. Some structures have more than one record in an assay (separate samples or runs), and their calls can disagree. Active and inactive are the calls of the source. Unless noted, calls come from the whole dose curve; as a rule, active = well fitted curve in the direction sought with a large enough effect in the repeat runs; inconclusive = weak or mixed curves; inactive = no such curve, though single readings can be large; an effect the other way counts as inactive or inconclusive.

Assays:
[1] = qHTS assay to identify small molecule agonists of the progesterone receptor (PR) signaling pathway - cell viability counter screen (AID 1346799; calls by dose curve; note: nearly all actives have a fitted effect of over 45% in size)
How it was run: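 In parallel with the beta-lactamase readout, cytotoxicity toward PR-UAS-bla HEK293T cells was measured by CellTiter-Glo luminescence following 16 hr compound incubation in 2% charcoal-stripped FBS medium.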

[2] = qHTS assay to identify small molecule antagonists of the TGF-beta/Smad signaling pathway - cell viability counter screen (AID 1346824); note: nearly all actives have a fitted effect of over 50% in size
How it was run: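 SBE-bla HEK 293T cells, incubated overnight, then compound plus 0.25 ng/mL TGF-beta1 (stock added) for 5 hr at 37 C. Viability was read in the same wells by CellTiter-Glo luminescence after 30 min at room temperature.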

[3] = qHTS assay to identify small molecule agonists of the TGF-beta/Smad signaling pathway - cell viability counter screen (AID 1346829); note: top concentration of the series differs between compounds; nearly all actives have a fitted effect of over 45% in size
How it was run: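 Luminescence from CellTiter-Glo, read after a 30 min room-temperature incubation, gives cell viability of SBE-bla HEK 293T cells treated 5 hr with compounds at 37 C.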

[4] = qHTS assay to identify small molecule agonists of the TGF-beta/Smad signaling pathway (AID 1346859; active = well fitted activation curve with a large enough effect in the signal ratio in the repeat runs, not every such curve was filed as active; the % refers to the signal ratio; note: series mostly up to about 77 µM)
How it was run: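 After overnight seeding, SBE-bla HEK 293T cells are dosed with compounds in DMSO and kept 5 hr at 37 C, 5% CO2. LiveBLAzer-type FRET substrate is then applied for 2 hr at room temperature.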

[5] = biological target: Thyrotropin-releasing hormone receptor (Homo sapiens) (UniProt P34981); experiment: qHTS assay to identify small molecule antagonists of the thyrotropin-releasing hormone receptor (TRHR) signaling pathway (AID 1346877; active = well fitted inhibition curve with a large enough effect in the repeat runs, not every such curve was filed as active; note: series mostly up to about 51 µM)
Sequence of Thyrotropin-releasing hormone receptor (Homo sapiens) (P34981 whole entry, looked up): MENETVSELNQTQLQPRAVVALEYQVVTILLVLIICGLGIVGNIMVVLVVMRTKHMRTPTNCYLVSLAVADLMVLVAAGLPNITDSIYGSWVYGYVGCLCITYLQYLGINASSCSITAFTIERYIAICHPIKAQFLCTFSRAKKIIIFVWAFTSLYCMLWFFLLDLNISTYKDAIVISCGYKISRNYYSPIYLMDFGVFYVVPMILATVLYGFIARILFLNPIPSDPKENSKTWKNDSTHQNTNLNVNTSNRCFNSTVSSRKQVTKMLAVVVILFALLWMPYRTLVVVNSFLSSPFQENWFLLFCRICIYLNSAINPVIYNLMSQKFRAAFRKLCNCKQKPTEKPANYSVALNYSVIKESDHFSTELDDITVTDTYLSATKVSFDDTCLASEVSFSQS
How it was run: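 Following an 18 h incubation at 37 °C and a 2 h calcium dye load, TRHR-HEK293 cells were exposed to compound (5 min, room temperature) and challenged with TRH, 1 nM final.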

[6] = biological target: Thyrotropin-releasing hormone receptor (Homo sapiens) (UniProt P34981); experiment: qHTS assay to identify small molecule agonists of the thyrotropin-releasing hormone receptor (TRHR) signaling pathway (AID 1346891; calls by dose curve;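 note: HEK293 cells expressing TRHR with calcium dye readout; series mostly up to about 58 µM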)
How it was run: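 Compounds were tested as agonists at 15 concentrations, in triplicate, on TRHR-Hek293 cells; calcium-sensitive dye fluorescence was recorded for 3 min following addition.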

[7] = Caspase-3/7 induction in HepG2 cells by small molecules, qHTS assay (AID 1346978); note: nearly all actives have a fitted effect of over 15% in size
How it was run: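 Wild-type HepG2 cells, 2,000/well, settled 5 hr at 37 C and 5% CO2, then compound-treated for 17 hr; caspase-3/7 activity read by luminescent Caspase-Glo 3/7 after 30 min at room temperature.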

[8] = Caspase-3/7 induction in CHO-K1 cells by small molecules, qHTS cell viability counter screen (AID 1346979); note: nearly all actives have a fitted effect of over 35% in size; note: potency is the fitted concentration of half-maximal effect
How it was run: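 Viability readout by fluorescence (CellTiter-Fluor) on wild-type CHO-K1 cells exposed for 16hr at 37C and 5% CO2 to compounds delivered in DMSO; reagent incubated 1hr before reading.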

[9] = Caspase-3/7 induction in CHO-K1 cells by small molecules, qHTS assay (AID 1346980); note: nearly all actives have a fitted effect of over 15% in size
How it was run: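 Wild-type CHO-K1 cells exposed to compounds for 17hr at 37 C, 5% CO2. Caspase-3/7 activity then measured by Caspase-Glo 3/7 luminescence after 30min at room temperature.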

[10] = Caspase-3/7 induction in HepG2 cells by small molecules, qHTS cell viability counter screen (AID 1346981); note: series mostly up to about 92 µM; nearly all actives have a fitted effect of over 30% in size
How it was run: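 Viability determined by CellTiter-Fluor fluorescence in HepG2 wells also used for the luminescent Caspase-Glo 3/7 read. Compounds were present for 16 hr at 37 C, 5% CO2 before reagent addition.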

[11] = biological target: Nuclear receptor subfamily 1 group I member 2 (Homo sapiens) (UniProt O75469); experiment: Human pregnane X receptor (PXR) small molecule agonists, qHTS assay (AID 1346982); note: nearly all actives have a fitted effect of over 35% in size; note: potency is the fitted concentration of half-maximal effect
Sequence of Nuclear receptor subfamily 1 group I member 2 (Homo sapiens) (O75469 whole entry, looked up): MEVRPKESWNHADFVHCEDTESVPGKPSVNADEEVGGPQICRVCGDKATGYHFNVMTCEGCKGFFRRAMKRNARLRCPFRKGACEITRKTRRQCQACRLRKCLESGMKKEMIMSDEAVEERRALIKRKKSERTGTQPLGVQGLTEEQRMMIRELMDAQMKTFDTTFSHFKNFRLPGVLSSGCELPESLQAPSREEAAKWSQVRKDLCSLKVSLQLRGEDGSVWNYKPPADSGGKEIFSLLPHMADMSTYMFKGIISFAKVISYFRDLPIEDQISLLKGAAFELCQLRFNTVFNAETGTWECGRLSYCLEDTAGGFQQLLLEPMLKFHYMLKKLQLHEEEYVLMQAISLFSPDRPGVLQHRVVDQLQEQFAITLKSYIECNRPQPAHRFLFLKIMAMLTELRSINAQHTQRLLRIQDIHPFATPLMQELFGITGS
How it was run: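 Compound-induced hPXR transactivation of a CYP3A4 luciferase reporter was scored in HepG2 PXR-Luc cells over 24 hr at 37 C, 5% CO2, by luminescence.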

[12] = biological target: Acetylcholinesterase (Homo sapiens) (UniProt P22303); experiment: Acetylcholinesterase (AChE) small molecule antagonists: fluorescence cell-based qHTS assay (AID 1347398; calls by dose curve; note: nearly all actives have a fitted effect of over 50% in size); settings: Potency: AChE activity
Sequence of Acetylcholinesterase (Homo sapiens) (P22303 whole entry, looked up): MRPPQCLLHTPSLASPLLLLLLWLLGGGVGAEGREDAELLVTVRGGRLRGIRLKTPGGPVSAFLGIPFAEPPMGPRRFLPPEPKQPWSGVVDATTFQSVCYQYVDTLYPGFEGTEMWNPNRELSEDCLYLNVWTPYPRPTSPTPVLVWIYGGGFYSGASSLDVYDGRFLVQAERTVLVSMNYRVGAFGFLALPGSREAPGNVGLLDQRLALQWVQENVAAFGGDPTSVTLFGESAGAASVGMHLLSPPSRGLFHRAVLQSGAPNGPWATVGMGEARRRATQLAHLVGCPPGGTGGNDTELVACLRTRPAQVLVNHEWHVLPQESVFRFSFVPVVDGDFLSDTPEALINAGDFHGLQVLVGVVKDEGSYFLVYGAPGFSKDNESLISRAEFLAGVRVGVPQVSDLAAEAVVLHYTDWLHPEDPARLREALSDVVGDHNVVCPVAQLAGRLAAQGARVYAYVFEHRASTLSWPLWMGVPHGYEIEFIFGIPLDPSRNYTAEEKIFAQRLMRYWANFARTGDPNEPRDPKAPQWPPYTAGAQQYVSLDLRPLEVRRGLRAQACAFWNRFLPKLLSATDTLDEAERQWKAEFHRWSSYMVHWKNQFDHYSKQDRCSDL
How it was run: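 Endogenous acetylcholinesterase of SH-SY5Y neuroblastoma cells is measured in situ. After overnight attachment and 30 min compound exposure, cells receive acetylthiocholine and Thiolite Green; fluorescence is read after 40 min at room temperature.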

[13] = biological target: Acetylcholinesterase (Homo sapiens) (UniProt P22303); experiment: Acetylcholinesterase (AChE) small molecule antagonists: enzyme-based qHTS assay with human liver microsomes (AID 1347399; calls by dose curve; note: nearly all actives have a fitted effect of over 60% in size); settings: Potency: qHTS inhibition
How it was run: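 Recombinant human AChE (50 mU/mL in the enzyme mix) and human liver microsomes (0.25 mg/mL final) were preincubated with compound and NADPH (0.25 mg/mL final) for 30 min at 37 C. Acetylthiocholine/DTNB was then added; thiocholine was read colorimetrically after 10 min at room temperature.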

[14] = biological target: Cytochrome P450 2D6 (Homo sapiens) (UniProt P10635); experiment: Cytochrome P450 Family 2 Subfamily D Member 6 (CYP2D6) small molecule antagonists: luciferase reporter qHTS assay (AID 1671196); note: nearly all actives have a fitted effect of over 50% in size; note: potency is the fitted concentration of half-maximal effect
Sequence of Cytochrome P450 2D6 (Homo sapiens) (P10635 whole entry, looked up): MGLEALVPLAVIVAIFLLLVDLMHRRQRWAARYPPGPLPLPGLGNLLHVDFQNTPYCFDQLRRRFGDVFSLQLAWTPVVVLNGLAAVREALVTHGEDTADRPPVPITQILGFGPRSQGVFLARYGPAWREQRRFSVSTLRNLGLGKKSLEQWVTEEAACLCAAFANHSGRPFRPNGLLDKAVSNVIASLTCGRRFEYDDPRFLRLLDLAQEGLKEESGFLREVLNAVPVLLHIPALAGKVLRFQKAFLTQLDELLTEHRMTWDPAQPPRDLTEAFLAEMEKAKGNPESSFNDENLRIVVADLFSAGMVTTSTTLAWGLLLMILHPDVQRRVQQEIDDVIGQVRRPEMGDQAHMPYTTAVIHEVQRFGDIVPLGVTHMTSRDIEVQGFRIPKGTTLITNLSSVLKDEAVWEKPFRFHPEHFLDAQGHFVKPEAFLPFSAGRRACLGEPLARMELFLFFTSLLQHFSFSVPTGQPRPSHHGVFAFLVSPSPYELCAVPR
How it was run: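 Each well received CYP2D6 with its proluciferin substrate and chemical, sat 10 min, then got NADPH regeneration solution for 1 h at room temperature. Luminescence in RLU served as the activity measure.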

[15] = Human pregnane X receptor (PXR) small molecule agonists, qHTS cell viability counter screen (AID 1346977); note: nearly all actives have a fitted effect of over 50% in size; note: potency is the fitted concentration of half-maximal effect
How it was run: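 Viability counter screen: CellTiter-Fluor signal in PXR-Luc HepG2 cells, 24hr compound exposure, 37C, 5% CO2.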

[16] = biological target: Nuclear receptor subfamily 1 group I member 2 (Rattus norvegicus) (UniProt Q9R1A7); experiment: Rat pregnane X receptor (rPXR) activation by small molecules, qHTS assay (AID 1346983); settings: rPXR luciferase reporter cells, One-Glo luminescence, 24 h; stronger effect = higher value; note: nearly all actives have a fitted effect of over 20% in size
Sequence of Nuclear receptor subfamily 1 group I member 2 (Rattus norvegicus) (Q9R1A7 whole entry, looked up): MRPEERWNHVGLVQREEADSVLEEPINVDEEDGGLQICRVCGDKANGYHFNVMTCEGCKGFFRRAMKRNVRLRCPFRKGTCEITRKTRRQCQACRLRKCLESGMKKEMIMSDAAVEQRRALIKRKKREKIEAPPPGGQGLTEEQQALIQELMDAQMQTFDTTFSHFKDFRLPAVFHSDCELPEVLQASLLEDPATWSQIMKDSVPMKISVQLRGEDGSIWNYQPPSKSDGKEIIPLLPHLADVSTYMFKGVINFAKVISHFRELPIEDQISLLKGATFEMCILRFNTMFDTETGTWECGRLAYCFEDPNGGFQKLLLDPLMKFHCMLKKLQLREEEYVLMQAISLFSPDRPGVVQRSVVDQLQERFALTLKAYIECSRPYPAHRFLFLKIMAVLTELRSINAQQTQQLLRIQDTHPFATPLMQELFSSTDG
How it was run: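 Cell-based rPXR activation assay: rPXR cells, 2,000 per well, rested 5hr at 37 C, then exposed to compounds in DMSO for 24 hr at 37 C. Luciferase activity read by One-Glo luminescence after 30 min at room temperature.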

[17] = biological target: Nuclear receptor subfamily 1 group I member 2 (Homo sapiens) (UniProt O75469); experiment: CYP3A4 induction through human pregnane X receptor (PXR) by small molecules, qHTS assay (AID 1346984); note: nearly all actives have a fitted effect of over 40% in size
How it was run: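 Readings come from a luciferase reporter: DPX-2 cells, which are HepG2 cotransfected with PXR and a CYP3A4-promoter construct, were exposed to test compounds for 24 h at 37C before One-Glo detection.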

[18] = biological target: Nuclear receptor subfamily 1 group I member 2 (Homo sapiens) (UniProt O75469); experiment: Human pregnane X receptor (PXR) activation by small molecules, qHTS assay (AID 1346985); note: nearly all actives have a fitted effect of over 40% in size; note: potency is the fitted concentration of half-maximal effect
How it was run: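 DPX-2 cells (HepG2 co-transfected with a PXR response element and a CYP3A4-promoter luciferase construct) were seeded at 2,000 per well, rested 5 hr at 37C, then exposed to DMSO-dissolved compounds for 24 hr. Activation was read as luciferase luminescence.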

[19] = biological target: Acetylcholinesterase (Homo sapiens) (UniProt P22303); experiment: Acetylcholinesterase (AChE) small molecule antagonists: colormetric cell-based qHTS assay (AID 1347395; calls by dose curve; note: nearly all actives have a fitted effect of over 30% in size)
How it was run: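 Homogeneous whole-cell format. SH-SY5Y cells seeded overnight, dosed with compound (30 min, 37 C, 5% CO2), then given DTNB/acetylthiocholine cocktail for 90 min at 37 C; colorimetric signal.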

[20] = biological target: Acetylcholinesterase (Homo sapiens) (UniProt P22303); experiment: Acetylcholinesterase (AChE) small molecule antagonists: enzyme-based qHTS assay (AID 1347397; calls by dose curve; note: nearly all actives have a fitted effect of over 55% in size); settings: Potency: AChE enzyme activity inhibition
How it was run: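 Enzyme inhibition was scored from DTNB-detected thiocholine formed by recombinant human AChE acting on acetylthiocholine. The 30 min compound preincubation and 10 min substrate reaction were both run at room temperature, with DMSO as vehicle control.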

| SMILES | Potency [1] | Potency [2] | outcome [3] | Potency [4] | outcome [5] | Potency [6] | outcome [7] | Potency [8] | outcome [9] | Potency [10] | Potency [11] | Potency [12] | Potency [13] | Potency [14] | Potency [15] | max activation [16] | outcome [17] | Potency [18] | Potency [19] | Potency [20] |
| --- | --- | --- | --- | --- | --- | --- | --- | --- | --- | --- | --- | --- | --- | --- | --- | --- | --- | --- | --- | --- |
| BrCCBr | inactive | inactive | inactive | inactive | inactive | inactive | inactive | inactive | inactive | inactive | inactive | inactive | inactive | 43.6 µM (active) and inactive | – | – | – | – | – | – |
| OC(O)C(Cl)(Cl)Cl | inactive | – | inactive | inactive | inactive | inactive | inactive | inactive | inactive | inactive | inactive | – | – | – | inactive | -1.41% (inactive) | inactive | inactive | – | – |
| Cc1ccc([N+](=O)[O-])cc1C | inactive | inactive | inactive | inactive | inactive | inactive | inactive | inactive | inactive | inactive | inactive | inactive | inactive | inactive | – | – | – | – | inactive | – |
| Cc1ccccc1O | inactive | – | inactive | inactive | inactive | inactive | inactive | inactive | inactive | inactive | inactive | inactive | inactive | inactive | inactive | – | – | – | inactive | inactive |
| C=C(C)CCl | inactive | inactive | inactive | inactive | – | – | inactive | inactive | inactive | inactive | inactive | inactive | inactive | inactive | – | – | – | – | inactive | inactive |
| COc1ccc2c3c1O[C@H]1[C@@H](O)C=C[C@H]4[C@@H](C2)N(C)CC[C@@]341 | inactive | inactive | inactive | inactive | – | – | inactive | 60.1 µM (active) and inactive | – | inactive | inactive | inactive | inactive | – | 67.5 µM (active) and inactive | – | – | – | inactive | inactive |
| CC1OC(C)OC(C)O1 (stereo unspecified) | inactive | inactive | inactive | inactive | – | – | inactive | inactive | inactive | inactive | inactive | inactive | inactive | – | inactive | -1.58% (inactive) and 0.0541% (inactive) | inactive | inactive | inactive | – |
| c1ccc2c(c1)Oc1ccccc1O2 | inactive | inactive | inactive | inactive | – | – | inactive | inactive | inactive | inactive | inactive | inactive | inactive | – | – | – | – | – | – | inactive |
| CC(C)=C[C@@H]1[C@@H](C(=O)OCc2coc(Cc3ccccc3)c2)C1(C)C | inactive | inactive | inactive | inactive | – | – | inactive | inactive | inactive | inactive | 13.7 µM (active) | inactive | inactive | inactive | inactive | 12.4% (inactive) | inactive | 22.4 µM (active) | inactive | – |
